Experimental data from PubChem BioAssay AID1159580 (chemical genetic matrix, 2015).
Values joined by “and” are separate entries in the source; they are usually repeats but may differ in a detail not shown here. Equal values may be shown once. Out of some 5,500 compounds screened, about 2,000 (36%) were called active. About 18% were inconclusive and are not listed. Rule as the data show it: active = normalized growth mostly below about 0.91 (no sharp cut-off); inconclusive = no clear call, values can overlap the other calls; inactive = mostly above about 0.92. The list shows a part of the results.

Experiment: chemical genetic growth profiling, strain panel (AID 1159580);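 also: tested at 20 µM; growth read once vehicle control cultures reached saturation at 30 °C; 1 = growth at the plate median or of vehicle wells; lower values mean less growth of the strain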
Conditions: growth OD

Measured: normalized growth

Cc1cc(C(C)(C)C)c(O)c(C)c1CC1=NCCN1
inactive: S. cerevisiae deletion strains, locus YJR066W, strain TOR1, active compounds read low 0.928 | S. cerevisiae deletion strains, locus YJR075W, strain HOC1, active compounds read low 0.995 | S. cerevisiae deletion strains, locus YKL009W, strain mrt4, active compounds read low 1.01 | S. cerevisiae deletion strains, locus YKL068W, active compounds read low 1 | S. cerevisiae deletion strains, locus YKL085W, strain MDH1 (second series), active compounds read low 1 | S. cerevisiae deletion strains, locus YKL085W, strain MDH1, active compounds read low 1 | S. cerevisiae deletion strains, locus YKL160W, strain elf1, active compounds read low 1.02 | S. cerevisiae deletion strains, locus YKL190W, strain CNB1, active compounds read low 0.991 | S. cerevisiae deletion strains, locus YKR001C, strain vps1, active compounds read low 1.02 | S. cerevisiae deletion strains, locus YKR026C, strain gcn3, active compounds read low 1.01 | S. cerevisiae deletion strains, locus YKR091W, strain srl3, active compounds read low 0.996 | S. cerevisiae deletion strains, locus YLL001W, strain dnm1, active compounds read low 1.01 | S. cerevisiae deletion strains, locus YLL026W, active compounds read low 1.02 | S. cerevisiae deletion strains, locus YLL041C, strain sdh2, active compounds read low 1.01 | S. cerevisiae deletion strains, locus YLR027C, strain aat2, active compounds read low 1 | S. cerevisiae deletion strains, locus YLR039C, strain RIC1, active compounds read low 1.01 | S. cerevisiae deletion strains, locus YLR058C, strain SHM2, active compounds read low 0.991 | S. cerevisiae deletion strains, locus YLR102C, strain apc9, active compounds read low 1 | S. cerevisiae deletion strains, locus YLR113W, strain HOG1, active compounds read low 0.997 | S. cerevisiae deletion strains, locus YLR221C, strain rsa3, active compounds read low 1.01 | S. cerevisiae deletion strains, locus YLR258W, strain gsy2, active compounds read low 1 | S. cerevisiae deletion strains, locus YLR262C, strain YPT6 (second series), active compounds read low 1.02 | S. cerevisiae deletion strains, locus YLR262C, strain YPT6, active compounds read low 0.974 | S. cerevisiae deletion strains, locus YLR268W, strain sec22, active compounds read low 1.01 | S. cerevisiae deletion strains, locus YLR320W, strain mms22, active compounds read low 1.02 | S. cerevisiae deletion strains, locus YLR330W, strain CHS5, active compounds read low 0.999 | S. cerevisiae deletion strains, locus YLR342W, strain FKS1 (second series), active compounds read low 0.984 | S. cerevisiae deletion strains, locus YLR342W, strain FKS1, active compounds read low 1 | S. cerevisiae deletion strains, locus YLR357W, strain rsc2, active compounds read low 1.02 | S. cerevisiae deletion strains, locus YLR370C, strain arc18, active compounds read low 1.01 | S. cerevisiae deletion strains, locus YLR371W, strain rom2, active compounds read low 1.01 | S. cerevisiae deletion strains, locus YLR384C, strain iki3, active compounds read low 1.02 | S. cerevisiae deletion strains, locus YLR418C, strain cdc73, active compounds read low 1.02 | S. cerevisiae deletion strains, locus YML016C, strain PPZ1, active compounds read low 0.998 | S. cerevisiae deletion strains, locus YML032C, strain rad52, active compounds read low 0.999 | S. cerevisiae deletion strains, locus YML120C, strain ndi1, active compounds read low 1.01 | S. cerevisiae deletion strains, locus YML124C, strain tub3, active compounds read low 1.02 | S. cerevisiae deletion strains, locus YMR058W, strain fet3, active compounds read low 1.01 | S. cerevisiae deletion strains, locus YMR078C, strain ctf18, active compounds read low 1.02 | S. cerevisiae deletion strains, locus YMR125W, strain sto1, active compounds read low 1 | S. cerevisiae deletion strains, locus YMR129W, active compounds read low 1 | S. cerevisiae deletion strains, locus YMR205C, strain PFK2, active compounds read low 1.04 | S. cerevisiae deletion strains, locus YMR223W, strain ubp8, active compounds read low 1 | S. cerevisiae deletion strains, locus YMR231W, strain pep5, active compounds read low 1.01 | S. cerevisiae deletion strains, locus YMR263W, strain SAP30, active compounds read low 1 | S. cerevisiae deletion strains, locus YMR307W, strain GAS1, active compounds read low 0.985 and 0.998 | S. cerevisiae deletion strains, locus YNL067W, strain RPL9B, active compounds read low 0.988 | S. cerevisiae deletion strains, locus YNL071W, strain lat1, active compounds read low 1 | S. cerevisiae deletion strains, locus YNL128W, strain TEP1, active compounds read low 0.998 and 1.04 | S. cerevisiae deletion strains, locus YNL153C, strain GIM3, active compounds read low 0.996 and 1.01 | S. cerevisiae deletion strains, locus YNL175C, strain NOP13, active compounds read low 1 | S. cerevisiae deletion strains, locus YNL183C, strain NPR1, active compounds read low 0.936 | S. cerevisiae deletion strains, locus YNL197C, strain WHI3, active compounds read low 1.01 | S. cerevisiae deletion strains, locus YNL209W, strain ssb2, active compounds read low 1 | S. cerevisiae deletion strains, locus YNL224C, strain SQS1, active compounds read low 1.02 | S. cerevisiae deletion strains, locus YNL233W, strain BNI4, active compounds read low 1 | S. cerevisiae deletion strains, locus YNL248C, strain rpa49, active compounds read low 0.997 | S. cerevisiae deletion strains, locus YNL250W, strain rad50, active compounds read low 1.01 | S. cerevisiae deletion strains, locus YNL271C, strain bni1, active compounds read low 1.02 | S. cerevisiae deletion strains, locus YNL298W, strain CLA4, active compounds read low 0.982 | S. cerevisiae deletion strains, locus YNL307C, strain MCK1, active compounds read low 1.01 | S. cerevisiae deletion strains, locus YNL322C, strain KRE1 (second series), active compounds read low 1.03 | S. cerevisiae deletion strains, locus YNL322C, strain KRE1, active compounds read low 0.998 | S. cerevisiae deletion strains, locus YNR049C, strain mso1, active compounds read low 1.01 | S. cerevisiae deletion strains, locus YNR052C, strain pop2, active compounds read low 1.02 | S. cerevisiae deletion strains, locus YOL006C, strain TOP1, active compounds read low 1.01 | S. cerevisiae deletion strains, locus YOL012C, strain htz1 1.23 | S. cerevisiae deletion strains, locus YOL147C, strain pex11, active compounds read low 1.01 | S. cerevisiae deletion strains, locus YOR001W, strain rrp6, active compounds read low 0.97 | S. cerevisiae deletion strains, locus YOR061W, strain CKA2, active compounds read low 1 | S. cerevisiae deletion strains, locus YOR069W, strain VPS5, active compounds read low 0.997 | S. cerevisiae deletion strains, locus YOR070C, strain gyp1, active compounds read low 1.01 | S. cerevisiae deletion strains, locus YOR080W, strain dia2, active compounds read low 1 | S. cerevisiae deletion strains, locus YOR083W, strain WHI5 (second series), active compounds read low 1.02 | S. cerevisiae deletion strains, locus YOR083W, strain WHI5, active compounds read low 1.03 | S. cerevisiae deletion strains, locus YOR106W, strain vam3, active compounds read low 1.02 | S. cerevisiae deletion strains, locus YOR136W, strain idh2, active compounds read low 1 | S. cerevisiae deletion strains, locus YOR144C, strain elg1, active compounds read low 1 | S. cerevisiae deletion strains, locus YOR184W, strain ser1, active compounds read low 1.01 | S. cerevisiae deletion strains, locus YOR231W, strain MKK1, active compounds read low 1.01 | S. cerevisiae deletion strains, locus YOR265W, strain rbl2, active compounds read low 1 | S. cerevisiae deletion strains, locus YOR270C, strain vph1, active compounds read low 1.01 | S. cerevisiae deletion strains, locus YOR290C, strain snf2, active compounds read low 1.03 | S. cerevisiae deletion strains, locus YOR316C, strain cot1, active compounds read low 1 | S. cerevisiae deletion strains, locus YPL051W, strain arl3, active compounds read low 1.02 | S. cerevisiae deletion strains, locus YPL055C, strain LGE1, active compounds read low 0.983 | S. cerevisiae deletion strains, locus YPL078C, strain atp4, active compounds read low 1.01 | S. cerevisiae deletion strains, locus YPL106C, strain sse1, active compounds read low 1.04 | S. cerevisiae deletion strains, locus YPL240C, strain hsp82, active compounds read low 0.994 | S. cerevisiae deletion strains, locus YPL256C, strain CLN2, active compounds read low 0.961 | S. cerevisiae deletion strains, locus YPR119W, strain clb2, active compounds read low 1 | S. cerevisiae deletion strains, locus YPR141C, strain kar3, active compounds read low 1.01 | S. cerevisiae deletion strains, locus YPR163C, strain tif3, active compounds read low 1.02 | S. cerevisiae deletion strains, locus YPR167C, strain met16, active compounds read low 1.01 | S. cerevisiae deletion strains, strain wtn01, active compounds read low 1.01 | S. cerevisiae strains, strain wild type, active compounds read low 0.984
